Laboratory results taken from PubChem BioAssay AID1878 (Sanford-Burnham Center for Chemical Genomics, 2009).
Screen size: about 1,000 compounds; about 200 (20%) were called active. Not all results are given here. Measured potencies and affinities stand elsewhere. A number with no mark means an inactive call. No stated cut-off is given here; in the data, active means inhibition above about 55%; inactive means the rest.

Target: Dual specificity protein phosphatase 3 (Homo sapiens) (UniProt P51452)
Sequence (P51452 whole entry, looked up): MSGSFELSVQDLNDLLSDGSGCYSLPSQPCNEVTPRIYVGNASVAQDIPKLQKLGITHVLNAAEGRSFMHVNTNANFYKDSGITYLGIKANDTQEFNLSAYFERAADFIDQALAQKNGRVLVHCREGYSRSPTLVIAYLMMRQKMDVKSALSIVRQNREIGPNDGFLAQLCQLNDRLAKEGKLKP
Assay: VHR1 phosphatase inhibitors, biochemical (AID 1878)
Conditions: recombinant VHR phosphatase, fluorogenic substrate; at 13.3 µM; active compounds read high

Compared with `COc1ccccc1CN1CCCC(CN(CCN(C)C)C(=O)C2CCCC2)C1` (centres undefined), `COc1ccccc1N1CCN(C2CCCN(C(=O)CCc3cnccn3)C2)CC1` (centres undefined) is higher in inhibition: -18.4% for the first, -1.8% for the second.

Going from `CC(C)(C)c1cc(=O)n2[nH]c(N)nc2n1` to `Cc1cc(C)c(S(=O)(=O)c2cccc(Br)c2C)c(=O)[nH]1`, the inhibition rises from -15.2% to 9.5%.

First: COC(=O)C1(C)NC(c2ccc(Cl)cc2)C2C(=O)N(c3ccccc3)C(=O)C21 (centres undefined)
Second: Cc1ccccc1N1C(=O)C2ON(c3ccccc3)C(c3ccncc3)C2C1=O (centres undefined)
The inhibition of the first is lower: -6.5% for the first, -3.4% for the second.

Going from `CN1CCN(c2nc(-c3ccccc3Cl)nc3ccccc23)CC1` to `Cc1nc2ccccc2c(=O)n1NC(=O)c1ccccc1`, the inhibition falls from 5.7% to -2%.

First: COc1ccc(NC2CCCN(C(=O)CCN3CCOCC3)C2)cc1 (centres undefined)
Second: COc1ccc(C(=O)N2CCN(CCNC(=O)C(=O)Nc3ccc(Br)cc3)CC2)cc1
The inhibition of the first is higher: 2.8% for the first, 1.9% for the second.

Compared with `CC(C)OC(=O)CCCNc1ccc([N+](=O)[O-])cc1[N+](=O)[O-]`, `Cc1cc(=O)oc2cc(OC(C)C(=O)NCCc3ccc(S(N)(=O)=O)cc3)ccc12` (centres undefined) is lower in inhibition: 5.9% for the first, -4.7% for the second.

Compared with `O=C(Nc1ccc(Br)cc1F)c1ccc2nsnc2c1`, `O=C(Nc1cccc2ncccc12)c1ccccc1F` is lower in inhibition: 0.8% for the first, -0.8% for the second.

Compared with `CCC(Sc1nnc(-c2ccco2)n1C)C(=O)Nc1nnc(C)s1` (centres undefined), `Cc1cccc(NC(=O)Cc2nnc(NC(=O)Nc3ccccc3F)s2)c1` is higher in inhibition: -1.6% for the first, 16.3% for the second.

First: CCCCCCN1CC(=O)N2Cc3[nH]c4ccccc4c3C[C@H]2C1=O
Second: COc1cccc(C2c3[nH]c4ccccc4c3C[C@H]3C(=O)N(CCCOC(C)C)CC(=O)N23)c1 (some centres undefined)
The inhibition of the first is higher: 11.5% for the first, 10.9% for the second.

First: COc1ccc(/C=N/NC(=O)c2[nH]c3ccc(C)cc3c2-c2ccccc2)c(C(=O)O)c1OC
Second: CCCC(=O)Nc1c(-c2ccc(C)cc2)c(=O)c2ccccc2n1C
The inhibition of the first is higher: 6.7% for the first, 2.1% for the second.

Compared with `O=C(COCc1cc(-c2ccc3c(c2)OCO3)on1)Nc1cccnc1Cl`, `O=C(CSc1nnc(-c2ccccc2)o1)c1ccc2c(c1)OCCO2` is lower in inhibition: 2.9% for the first, -8.7% for the second.

First: C[C@]1(CO)CCC[C@@]2(C)C1CC[C@@H](CO)[C@@H]2CCc1ccoc1 (some centres undefined)
Second: CC(=O)OC1CC2(C)/C(=N\O)CCC2C2CCc3cc(O)ccc3C12 (centres undefined)
The inhibition of the first is higher: -0.3% for the first, -5.1% for the second.

Going from `C/C(=N\NC(=O)c1nnn(-c2nonc2N)c1C)c1ccc(OCc2ccccc2)cc1` to `CCCc1c(C(=O)N/N=C(\C)CCc2ccccc2)nnn1-c1nonc1N`, the inhibition falls from 8.6% to 1.7%.

First: CCc1nn(CC(=O)NCc2ccccc2Cl)c(=O)c2cccn12
Second: Cc1nn(CC(=O)NCCCN2CC(C)CC(C)C2)c(=O)c2cccn12 (centres undefined)
The inhibition of the first is higher: 17.5% for the first, -10.3% for the second.

Compared with `COC(=O)c1sccc1NC(=O)Nc1ccc(C)cc1C`, `CCN(CC)CCCNC(=O)c1ccc(C)c(NC(=O)C2=C(C)OCCS2)c1` is higher in inhibition: -7.1% for the first, 5.7% for the second.

Going from `COc1ccc(OC)c(-c2csc(NC(=O)Cc3ccc(F)cc3)n2)c1` to `Cc1ccc2nc(SCC(=O)NCc3ccc(F)cc3)[nH]c2c1`, the inhibition rises from 0.5% to 19.1%.

First: Cn1cnc(S(=O)(=O)N2CCN(c3ccc(F)cc3)CC2)c1
Second: Cc1ccc(N2C(=O)CC(N3CCN(S(=O)(=O)c4ccccc4)CC3)C2=O)c(C)c1 (centres undefined)
The inhibition of the first is lower: -8% for the first, -2.4% for the second.

First: Cc1ccc(NC(=O)NN2CCN(C)CC2)cc1C
Second: Cc1ccc(NC(=O)NCCN2CCCCC2)cc1C
The inhibition of the first is higher: -0.5% for the first, -2% for the second.

Going from `O=C(Nc1ccc(Cl)c(Cl)c1)Nc1ccccn1` to `O=S(=O)(c1cc(Cl)ccc1Cl)N1CCc2ccccc21`, the inhibition falls from 3.2% to -1.3%.

First: CCC(C(=O)NCCCN1CCN(C)CC1)n1nc(C)n2c(cc3occc32)c1=O (centres undefined)
Second: CCN1CCN(CC(=O)Nc2nc3ccc(C)cc3s2)CC1
The inhibition of the first is lower: -10.7% for the first, -5.5% for the second.

Compared with `Cc1ccc(-n2nc3c(=O)n(CCCC(=O)NC4CCC(C)CC4)nc(C)c3c2C)cc1` (centres undefined), `COCCNC(=O)CN1N=C(c2ccc(C)cc2)CCC1=O` is lower in inhibition: 23.9% for the first, 6.3% for the second.

Compared with `CCN(CC)C(=O)Cn1cc(C(=O)C(=O)NCCCN2CCCCC2)c2ccccc21`, `NC(=O)c1ccc(NC(=O)CS(=O)(=O)c2cn(CC(=O)N3CCCCC3)c3ccccc23)cc1` is lower in inhibition: 1.8% for the first, -15.1% for the second.

First: O=C(NCc1ccc(F)cc1)C1CCN(S(=O)(=O)c2cccc3nonc23)CC1
Second: CC(=O)c1ccc(S(=O)(=O)Nc2ccc(N3CCOCC3)cc2)cc1
The inhibition of the first is higher: 4.8% for the first, -2% for the second.

First: CC(C)C[C@H](NC(=O)C1CC(=O)N(c2ccc3c(c2)OCO3)C1)C(=O)NC1CCCC1 (some centres undefined)
Second: CC1CCCN(CCCNS(=O)(=O)c2ccc3c(c2)CCN3C(=O)C2CC2)C1 (centres undefined)
The inhibition of the first is higher: -5% for the first, -6.7% for the second.

First: COc1cc(OC)nc(Oc2cc(C=O)ccc2OC)n1
Second: CCCn1c(C(O)c2ccc(OC)c(OC)c2)nc2ccccc21 (centres undefined)
The inhibition of the first is higher: 19.7% for the first, 7% for the second.

Compared with `CCN(CC)CCCNC(=O)c1cn(C)c2ccc(S(=O)(=O)N(C)C3CCCCC3)cc2c1=O`, `COc1cccc(-c2nc(CS(=O)(=O)CC(=O)NCCCN3CC(C)CC(C)C3)c(C)o2)c1` (centres undefined) is higher in inhibition: -8.9% for the first, -0.7% for the second.

First: Cn1c(=O)c(=O)n(C)c2cc(N3CCOCC3)c(NS(=O)(=O)c3ccc(F)c(Cl)c3)cc21
Second: Cc1ccc(S(=O)(=O)/C(C#N)=C/c2c(N3CCOCC3)nc3c(C)cccn3c2=O)cc1
The inhibition of the first is lower: -2.4% for the first, 3% for the second.

Going from `CC(C)(C)NC(=O)N1CCN(c2ncccc2C(F)(F)F)CC1` to `FC(F)(F)c1cccc(NC(=S)N2CCCC2)c1`, the inhibition rises from -1.3% to 12%.

First: O=C(CSc1nc2ccccc2[nH]1)NCCN1CCCCC1
Second: O=C(COc1ccccc1Cl)N1CCCCCCC1
The inhibition of the first is lower: -5.4% for the first, -0.6% for the second.

Going from `CCOc1ccc(C(=O)OCC(=O)NCc2ccco2)cc1OCC` to `CC(C)[C@H](NC(=O)c1ccco1)C(=O)NCc1ccccc1`, the inhibition rises from 3.1% to 6%.

Compared with `CCN1C(=O)N(c2ccc(C(C)=O)cc2)S(=O)(=O)c2ccccc21`, `Cc1ccc(NC(=O)CCC(=O)c2ccc(Br)cc2)cc1` is higher in inhibition: -4.4% for the first, 8.7% for the second.

Going from `Oc1ccccc1/C=N/Nc1cc(N2CCCC2)nc(N2CCCC2)n1` to `CN(C)c1ccc(NC(=O)CSc2nnc(C3CCCCC3)n2N)cc1`, the inhibition rises from -15.5% to -7.6%.

First: COc1ccnc2c1c(=O)n(Cc1ccc(Cl)cc1)c(=O)n2C
Second: CN1C(=O)CN=C(c2ccc(Cl)cc2)c2cc(Cl)ccc21
The inhibition of the first is lower: 0.3% for the first, 16% for the second.

Going from `CN(C)N1C(N)=C(C#N)C(c2cccc(Cl)c2)C2=C1CCCC2=O` (centres undefined) to `CCOC(=O)C1(Cc2cccc(Cl)c2)CCCN(C(=O)c2cc(CC)on2)C1` (centres undefined), the inhibition falls from 0.6% to -6.6%.

First: CC#CC#Cc1cccc(=O)o1
Second: CS(=O)(=O)/C(C#N)=C/c1cccn1S(=O)(=O)c1ccccc1
The inhibition of the first is higher: 42.9% for the first, -10.1% for the second.

Compared with `O=C(O)CCSC1CC(=O)N(c2ccccc2)C1=O` (centres undefined), `O=C(COc1ccccc1)NCCc1cnc[nH]1` is lower in inhibition: 16.8% for the first, -4.2% for the second.

First: COc1ccc(NC(=O)CSc2ccc3nnc(CCNC(=O)c4ccccc4)n3n2)cc1
Second: COc1ccc(-c2csc3ncn(Cc4ccccc4)c(=O)c23)cc1
The inhibition of the first is lower: -4.5% for the first, -2.5% for the second.

Going from `c1ccc(-c2cc(-c3ccccc3)[n+](-c3ccccc3)c(-c3ccccc3)c2)cc1` to `O=c1[nH]c2ccccc2nc1/C=C/c1ccc(Cl)cc1`, the inhibition rises from -14.8% to 14.9%.

Going from `CCOc1c(Br)cc(C(=O)N2CCCN(C)CC2)cc1OC` to `CC1CCCCN1CCCNC(=O)CN1C(=O)c2cccnc2Oc2ccc(Cl)cc21` (centres undefined), the inhibition falls from 2.9% to -4.5%.

First: COc1ccc(NCCC(O)c2ccc(Cl)cc2)cc1 (centres undefined)
Second: O=C(O)C(CCCCNS(=O)(=O)c1ccc(F)cc1)NS(=O)(=O)c1ccc(F)cc1 (centres undefined)
The inhibition of the first is higher: -2% for the first, -6.2% for the second.

`C=CCn1c(SCC(=O)c2c(C)[nH]c3ccccc23)nnc1-c1ccncc1` showed an inhibition of 35.6%.

In the case of `Nc1nn2c(-c3ccccc3)cc(=O)[nH]c2c1N=Nc1ccc(Br)cc1`, the inhibition is reported as 81.7% (active).
`COc1ccc(-c2cc3nc4ccccc4n3c(N)c2C#N)cc1` was tested, and the inhibition was 95.4% (active).
In the case of `COc1cccc(/C=N/Nc2ncnc3c2[nH]c2ccc(C)cc23)c1OC`, the inhibition is reported as 97.6% (active).
In the case of `CCCOc1ccc(-c2c(C(=O)N/N=C/c3cccnc3)nnn2-c2nonc2N)cc1`, the inhibition is reported as 96.5% (active).
In the case of `COc1ccc2[nH]c(=O)c(-c3noc(-c4ccc(F)cc4)n3)cc2c1`, the inhibition is reported as 97.2% (active).
With `Cc1ccc(NC(=O)Nc2nnc(-c3ccncc3)s2)cc1C` the inhibition was 94.2% (active).
`O=S(=O)(Nc1ccc(Cl)cc1)c1ccc(N2CCOCC2)c(NC(=S)NCCN2CCOCC2)c1` was tested, and the inhibition was 57.1% (active).
With `Cc1ccc(-c2nnn3c2nc(NCCc2ccc(S(N)(=O)=O)cc2)c2ccccc23)cc1` the inhibition was 98.7% (active).
With `COc1ccc(Cn2c(-c3ccc(C)cc3)nc3c(c(=O)c4ccccc4n3C)c2=O)cc1` the inhibition was 85.9% (active).
For `N#C/C(=C\c1ccc(-c2ccc(C(=O)O)cc2)o1)C(=O)Nc1ccc(F)cc1`, the inhibition was 82.2% (active).
In the case of `O=C(CSc1ccc2ccccc2n1)Nc1nsc(-c2ccc(Cl)cc2)n1`, the inhibition is reported as 80% (active).
With `CCn1c(SCC(=O)Nc2ccc(-c3nc4ccc(C)cc4s3)cc2)nnc1-c1ccccc1` the inhibition was 88.3% (active).
`Cn1c(SCC(=O)c2ccc3c(c2)Cc2ccccc2-3)nnc1-c1ccccc1` was tested, and the inhibition was 83.7% (active).
